Structures are written as SMILES. Calls of active or inactive are those of the source.

In PubChem BioAssay one finds composite z-score and z-score data, which are given here for 5 molecules.

The test system of experiment [1] is PRMT1 (protein arginine N-methyltransferase 1). The experiment can be described thus: PRMT1 binders on small-molecule microarrays, primary screen, biochemical, small-molecule microarray, 635 nm fluorescence (AID 1088).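 Also: binding of Prmt1 protein to compounds spotted on small-molecule microarray slides.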 To be noted: small-molecule microarray binding, higher = more signal.
Experiment [2] in a line: yeast growth modulation, basal conditions, primary screen, YJM789 clinical isolate, OD600, 24 h (AID 1089).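 Also: growth of clinical yeast isolate S. cerevisiae YJM 789 seeded 1000 cells per well; test concentration not given here.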 Particulars: S. cerevisiae YJM789 growth, higher = more signal, called active from +8 up or from −8 down.
A short description of experiment [3]: fission yeast growth modulation, primary screen, strain 972, OD600, 24 h, no modulator (AID 1090).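 Also: basal condition with compound alone and no growth modifier present; test concentration not given here.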 To be noted: S. pombe 972 growth, higher = more signal, called active from +8 up or from −8 down.
A short description of experiment [4]: S. cerevisiae growth modulation with rapamycin, primary screen, strain BY4716, OD600, 96 h (AID 1091). Also: test concentration not given here. Particulars: higher = more signal, called active from +8 up or from −8 down.
Experiment [5] concerns the target Torsin-1A-interacting protein 2 (Homo sapiens) (UniProt Q8NFQ8). The experiment can be described thus: LULL1 binders on small-molecule microarray, primary screen, cell lysate, human LULL1 lysate, 635/667 nm fluorescence (AID 1092).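 Also: probe is lysate of COS7 cells overexpressing human LULL1; score merges per-feature 667 nm fluorescence with signal-to-noise.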 Particulars: hLULL1 lysate binding, 635 nm fluorescence, higher = more signal.
A short description of experiment [6]: E. coli growth modulation, two-sided OD650, primary screen, E. coli filamentation project, strain DRC41, 24 h (AID 1093).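 Also: MC1000 strain lacking acrAB efflux and sulA so SOS filamentation is blocked; test concentration not given here.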 To be noted: OD650, 24 h, higher = more signal, called active from +8 up or from −8 down.
Experiment [7] is described as follows: small-molecule microarray binders of probe aLefty2, primary screen, biochemical, biotinylated probe, 635/667 nm fluorescence (AID 1094).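 Also: score merges spot fluorescence near 667 nm with spot signal-to-noise ratio.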 Particulars: higher = more signal.
In experiment [8] the test system is Noggin (protein binding on small-molecule microarray). The experiment can be described thus: Noggin binders on small-molecule microarray, primary screen, biochemical, 635/667 nm fluorescence (AID 1095).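 Also: score merges 667 nm feature fluorescence with signal to noise over triplicate slides.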 Particulars: 635 nm fluorescence, higher = more signal.
In experiment [9] the target is Neurogenic locus notch homolog protein 3 (Homo sapiens) (UniProt Q9UM47). As to the kind of experiment: NOTCH3 binders on small-molecule microarray, primary screen, biochemical, 635/667 nm fluorescence (AID 1096). To be noted: NOTCH3 binding, 635 nm fluorescence, higher = more signal.
A short description of experiment [10]: small-molecule microarray binders of probe aEGFR, primary screen, biochemical, biotinylated probe, 635/667 nm fluorescence (AID 1097).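 Also: probe is a biotinylated anti-EGFR antibody binding compounds printed on slides; score combines fluorescence near 667 nm and signal to noise of each spot.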 To be noted: higher = more signal.
Experiment [11] has as its system Plasmodium falciparum Sir2 (PF13_0152, Sir2A). As to the kind of experiment: pfSir2 binders on small-molecule microarrays, primary screen, biochemical, small-molecule microarray, 635 nm fluorescence (AID 1098).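 Also: score merges spot fluorescence intensity with its signal-to-noise ratio.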 To be noted: small-molecule microarray binding, fluorescence 635 nm; higher = more signal.
The nature of experiment [12]: small-molecule microarray binders of probe aDKK1, primary screen, biochemical, biotinylated probe, 635/667 nm fluorescence (AID 1099).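 Also: score merges 667nm spot fluorescence with signal to noise across triplicate slides; reference of the scale not given here.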 Particulars: higher = more signal.
Experiment [13] can be described thus: small-molecule microarray binders of probe aCHRDL2, primary screen, biochemical, biotinylated probe, 635/667 nm fluorescence (AID 1100). To be noted: higher = more signal.
Experiment [14] in a line: splicing luciferase reporter signal modulators, primary screen, spliceosome inhibition project, cell-based, HEK293, splice +/- reporter (AID 1101).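 Also: HEK293 cells carrying a splicing-competent luciferase reporter gene; test concentration not given here.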 Particulars: luminescence, 24 h, higher = more signal, called active from +8 up or from −8 down. (In general: In a reporter assay the amount or activity of a reporter protein is the signal.)
For experiment [15], the target named is Fibroblast growth factor 10 (Homo sapiens) (UniProt O15520). The experiment can be described thus: FGF10 binders on small-molecule microarrays, primary screen, biochemical, small-molecule microarray, 635 nm fluorescence (AID 1102). To be noted: FGF10 binding, fluorescence 635 nm, higher = more signal.
The subject of experiment [16] is glycogen synthase kinase-3 (GSK3A per assay name; protocol says GSK3B). The experiment can be described thus: GSK3 binders on small-molecule microarrays, primary screen, biochemical, small-molecule microarray, 635 nm fluorescence, GSK3A (AID 1103). Also: the record names both GSK3A and GSK3B. Particulars: small-molecule microarray binding, fluorescence 635 nm; higher = more signal.
Experiment [17] has as its target Epidermal growth factor receptor (Homo sapiens) (UniProt P00533). As to the kind of experiment: EGFR binders on small-molecule microarrays, primary screen, biochemical, small-molecule microarray, 635 nm fluorescence (AID 1104).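 Also: score merges 667 nm emission intensity with spot signal to noise over triplicate slides.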 Particulars: EGFR binding, higher = more signal.
Experiment [18] concerns the target Follistatin-related protein 3 (Homo sapiens) (UniProt O95633). As to the kind of experiment: FSTL3 binders on small-molecule microarrays, primary screen, biochemical, small-molecule microarray, 635 nm fluorescence (AID 1105).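 Also: score merges emission near 667 nm and signal to noise per printed spot across three slides.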 Particulars: FSTL3 binding, higher = more signal.
Experiment [19] has as its target Dickkopf-related protein 1 (Homo sapiens) (UniProt O94907). As to the kind of experiment: DKK1 binders on small-molecule microarrays, primary screen, biochemical, small-molecule microarray, 635 nm fluorescence scan (AID 1106).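 Also: score merges emission near 667 nm with signal to noise over three replicate slides.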 Particulars: DKK1 binding, higher = more signal.
Experiment [20] deals with Inhibin beta A chain (activin A). As to the kind of experiment: INHBA (activin A) binders on microarrays, primary screen, biochemical, small-molecule microarray, 635 nm fluorescence scan (AID 1107).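 Also: mouse activin A protein probed at 4.33 µg/mL on printed slides; score merges bound-protein fluorescence near 667 nm with spot signal-to-noise.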 To be noted: small-molecule microarray binding, higher = more signal.

Torsin-1A-interacting protein 2 (Homo sapiens), sequence (Q8NFQ8 whole entry, looked up): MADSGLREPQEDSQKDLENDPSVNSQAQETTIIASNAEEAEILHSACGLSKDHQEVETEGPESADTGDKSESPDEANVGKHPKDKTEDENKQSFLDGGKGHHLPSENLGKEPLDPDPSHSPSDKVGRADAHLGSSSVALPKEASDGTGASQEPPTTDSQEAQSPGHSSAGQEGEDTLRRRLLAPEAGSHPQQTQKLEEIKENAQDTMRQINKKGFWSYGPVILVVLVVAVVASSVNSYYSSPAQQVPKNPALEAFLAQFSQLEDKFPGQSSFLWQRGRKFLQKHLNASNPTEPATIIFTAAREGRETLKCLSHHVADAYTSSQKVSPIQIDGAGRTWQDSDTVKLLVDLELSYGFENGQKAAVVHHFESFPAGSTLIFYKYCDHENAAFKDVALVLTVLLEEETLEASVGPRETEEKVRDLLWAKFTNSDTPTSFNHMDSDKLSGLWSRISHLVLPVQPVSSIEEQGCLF
Epidermal growth factor receptor (Homo sapiens), sequence (P00533 whole entry, looked up): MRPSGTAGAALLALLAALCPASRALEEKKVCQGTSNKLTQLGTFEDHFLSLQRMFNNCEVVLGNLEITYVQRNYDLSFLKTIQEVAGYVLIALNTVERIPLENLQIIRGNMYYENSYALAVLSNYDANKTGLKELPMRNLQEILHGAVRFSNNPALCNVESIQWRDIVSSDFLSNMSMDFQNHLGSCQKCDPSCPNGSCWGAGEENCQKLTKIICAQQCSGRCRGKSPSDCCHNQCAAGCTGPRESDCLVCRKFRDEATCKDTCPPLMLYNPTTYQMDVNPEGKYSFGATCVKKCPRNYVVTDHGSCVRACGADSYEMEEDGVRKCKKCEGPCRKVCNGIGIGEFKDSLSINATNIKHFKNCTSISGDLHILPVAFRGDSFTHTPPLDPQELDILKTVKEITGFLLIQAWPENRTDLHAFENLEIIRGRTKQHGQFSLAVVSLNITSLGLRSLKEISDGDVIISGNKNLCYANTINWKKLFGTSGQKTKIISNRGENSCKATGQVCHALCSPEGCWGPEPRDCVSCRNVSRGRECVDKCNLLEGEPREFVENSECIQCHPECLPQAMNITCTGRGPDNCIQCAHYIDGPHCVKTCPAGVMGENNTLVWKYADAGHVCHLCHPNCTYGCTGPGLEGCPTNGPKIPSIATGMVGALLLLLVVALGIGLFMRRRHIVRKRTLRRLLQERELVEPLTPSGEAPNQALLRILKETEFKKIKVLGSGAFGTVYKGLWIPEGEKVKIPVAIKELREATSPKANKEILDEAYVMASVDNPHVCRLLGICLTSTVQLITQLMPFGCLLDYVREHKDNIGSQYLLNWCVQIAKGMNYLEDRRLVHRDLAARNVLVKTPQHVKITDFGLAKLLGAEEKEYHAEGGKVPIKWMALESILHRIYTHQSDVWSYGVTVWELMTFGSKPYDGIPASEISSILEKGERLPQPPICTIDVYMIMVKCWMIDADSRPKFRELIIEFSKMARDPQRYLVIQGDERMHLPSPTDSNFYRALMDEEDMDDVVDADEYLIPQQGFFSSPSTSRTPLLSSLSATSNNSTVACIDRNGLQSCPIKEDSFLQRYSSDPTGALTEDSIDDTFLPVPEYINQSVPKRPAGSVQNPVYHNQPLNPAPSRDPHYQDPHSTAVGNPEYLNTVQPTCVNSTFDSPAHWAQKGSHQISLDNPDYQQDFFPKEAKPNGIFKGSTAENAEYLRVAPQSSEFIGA
Dickkopf-related protein 1 (Homo sapiens), sequence (O94907 whole entry, looked up): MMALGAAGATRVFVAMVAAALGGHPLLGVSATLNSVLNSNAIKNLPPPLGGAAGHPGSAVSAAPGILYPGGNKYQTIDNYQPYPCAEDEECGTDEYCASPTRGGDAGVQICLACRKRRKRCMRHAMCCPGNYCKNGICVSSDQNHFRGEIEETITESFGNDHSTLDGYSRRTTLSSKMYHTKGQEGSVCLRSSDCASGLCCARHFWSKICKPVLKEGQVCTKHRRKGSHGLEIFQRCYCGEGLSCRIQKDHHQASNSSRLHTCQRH
Fibroblast growth factor 10 (Homo sapiens), sequence (O15520 whole entry, looked up): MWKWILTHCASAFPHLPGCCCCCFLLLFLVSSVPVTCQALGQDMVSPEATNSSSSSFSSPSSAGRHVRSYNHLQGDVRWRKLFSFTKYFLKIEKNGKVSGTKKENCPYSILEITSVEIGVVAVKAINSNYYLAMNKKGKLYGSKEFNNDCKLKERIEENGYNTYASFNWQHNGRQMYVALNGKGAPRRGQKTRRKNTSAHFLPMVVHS
Neurogenic locus notch homolog protein 3 (Homo sapiens), sequence (Q9UM47 whole entry, looked up): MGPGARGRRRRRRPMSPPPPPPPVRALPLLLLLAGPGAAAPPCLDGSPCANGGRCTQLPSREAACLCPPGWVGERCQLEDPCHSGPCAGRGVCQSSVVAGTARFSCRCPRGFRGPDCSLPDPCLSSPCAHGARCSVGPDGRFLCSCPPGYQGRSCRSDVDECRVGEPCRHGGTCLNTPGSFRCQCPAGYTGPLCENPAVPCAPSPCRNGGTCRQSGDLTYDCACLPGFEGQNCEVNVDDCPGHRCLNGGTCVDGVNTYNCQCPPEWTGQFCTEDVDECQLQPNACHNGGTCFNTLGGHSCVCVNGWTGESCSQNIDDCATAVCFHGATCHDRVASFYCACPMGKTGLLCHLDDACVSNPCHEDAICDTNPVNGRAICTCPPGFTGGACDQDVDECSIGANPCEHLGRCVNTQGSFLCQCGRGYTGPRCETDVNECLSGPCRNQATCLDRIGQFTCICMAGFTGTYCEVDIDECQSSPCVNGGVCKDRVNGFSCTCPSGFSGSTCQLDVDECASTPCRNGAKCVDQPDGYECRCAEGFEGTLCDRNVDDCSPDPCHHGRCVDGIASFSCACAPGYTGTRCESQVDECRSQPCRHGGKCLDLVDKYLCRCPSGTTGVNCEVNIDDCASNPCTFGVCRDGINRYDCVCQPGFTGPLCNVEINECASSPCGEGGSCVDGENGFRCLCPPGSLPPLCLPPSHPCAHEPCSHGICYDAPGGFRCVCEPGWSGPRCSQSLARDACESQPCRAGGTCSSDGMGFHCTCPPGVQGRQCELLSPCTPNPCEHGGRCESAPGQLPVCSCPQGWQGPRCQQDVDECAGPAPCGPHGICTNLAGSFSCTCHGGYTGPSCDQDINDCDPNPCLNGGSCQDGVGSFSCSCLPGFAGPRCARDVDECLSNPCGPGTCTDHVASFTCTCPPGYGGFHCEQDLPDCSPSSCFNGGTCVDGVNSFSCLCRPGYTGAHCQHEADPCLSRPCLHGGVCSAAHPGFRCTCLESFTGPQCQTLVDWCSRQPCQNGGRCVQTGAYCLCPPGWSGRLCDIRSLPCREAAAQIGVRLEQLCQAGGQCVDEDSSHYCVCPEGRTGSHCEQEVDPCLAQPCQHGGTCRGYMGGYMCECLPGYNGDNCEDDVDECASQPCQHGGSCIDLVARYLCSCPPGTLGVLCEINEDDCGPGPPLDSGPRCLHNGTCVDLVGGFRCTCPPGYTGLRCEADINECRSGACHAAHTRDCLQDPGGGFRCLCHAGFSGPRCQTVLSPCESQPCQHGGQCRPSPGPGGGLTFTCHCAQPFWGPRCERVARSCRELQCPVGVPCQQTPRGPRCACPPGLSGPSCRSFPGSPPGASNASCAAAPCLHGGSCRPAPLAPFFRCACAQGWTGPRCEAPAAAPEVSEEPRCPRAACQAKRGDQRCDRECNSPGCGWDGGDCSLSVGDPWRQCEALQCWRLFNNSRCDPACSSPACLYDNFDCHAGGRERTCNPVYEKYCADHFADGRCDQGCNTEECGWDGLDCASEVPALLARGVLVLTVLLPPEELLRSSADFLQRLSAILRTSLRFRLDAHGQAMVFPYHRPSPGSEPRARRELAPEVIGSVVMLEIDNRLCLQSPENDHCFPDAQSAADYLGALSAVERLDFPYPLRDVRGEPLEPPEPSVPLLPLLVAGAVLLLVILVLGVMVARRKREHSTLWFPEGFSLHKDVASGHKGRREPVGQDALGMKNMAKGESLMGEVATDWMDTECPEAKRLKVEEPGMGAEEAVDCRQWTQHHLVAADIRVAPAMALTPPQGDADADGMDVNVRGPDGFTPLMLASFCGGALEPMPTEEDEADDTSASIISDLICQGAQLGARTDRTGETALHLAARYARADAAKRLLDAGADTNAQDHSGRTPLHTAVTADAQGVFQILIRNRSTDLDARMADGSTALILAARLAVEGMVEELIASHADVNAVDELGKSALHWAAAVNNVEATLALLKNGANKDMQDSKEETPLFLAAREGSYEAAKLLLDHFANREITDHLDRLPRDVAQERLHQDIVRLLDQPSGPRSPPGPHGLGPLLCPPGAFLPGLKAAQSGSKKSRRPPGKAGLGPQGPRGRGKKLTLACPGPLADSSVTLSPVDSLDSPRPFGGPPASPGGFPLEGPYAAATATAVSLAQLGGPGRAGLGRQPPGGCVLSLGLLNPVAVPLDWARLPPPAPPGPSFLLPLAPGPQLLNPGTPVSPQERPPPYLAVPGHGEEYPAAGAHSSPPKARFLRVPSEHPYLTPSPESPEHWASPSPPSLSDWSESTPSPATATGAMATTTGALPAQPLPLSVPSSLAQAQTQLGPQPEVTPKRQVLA
Follistatin-related protein 3 (Homo sapiens), sequence (O95633 whole entry, looked up): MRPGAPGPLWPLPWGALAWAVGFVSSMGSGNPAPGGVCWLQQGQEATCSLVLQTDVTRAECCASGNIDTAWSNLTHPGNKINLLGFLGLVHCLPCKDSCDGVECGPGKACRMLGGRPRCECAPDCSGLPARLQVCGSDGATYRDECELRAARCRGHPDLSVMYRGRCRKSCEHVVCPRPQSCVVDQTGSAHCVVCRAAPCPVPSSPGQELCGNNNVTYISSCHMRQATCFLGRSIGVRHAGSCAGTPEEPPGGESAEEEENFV

As to `C=C(CCCC)/C(=C/C[C@@H](OC(C)=O)c1ccc(CO)o1)c1cc(C(=O)OC)ccc1OC`, the composite z-score in experiment [1] is 1.57; in experiment [5], 2.75; in experiment [7], -0.134; in experiment [8], 1.44; in [9], 1.06; in experiment [10] it was 0.021. Also, the composite z-score in experiment [11] is 0.416; in [12] it was -0.198; in [13], -0.549; in experiment [15], 1.19; in experiment [16], 1.13; in experiment [17], 0.0789. Also, the composite z-score in experiment [18] stood at 1.4; in experiment [19], 0.543; in [20], 0.207. In addition, the z-score in [2] was 0.562 (inactive); in [3] it was -0.911 (inactive); in experiment [4], 0.28 (inactive); in [6], -0.12 (inactive); in experiment [14], 1.32 (inactive).

In the case of `C=C(COC)/C(=C/C[C@@H](OC(=O)c1ccncc1)c1ccc(CO)o1)c1cnc2ccccc2c1`, the composite z-score is 1.55 in [1]; 1.59 in experiment [5]; -0.112 in experiment [7]; 1.88 in experiment [8]; 1.02 in [9]; -0.0059 in experiment [10]. Besides, the composite z-score was 1.06 in experiment [11]; -0.182 in experiment [12]; -0.386 in experiment [13]; 1.59 in [15]; 1.35 in experiment [16]; 1.59 in experiment [17]. Further, the composite z-score stood at 1.57 in experiment [18], 1.2 in experiment [19] and 1.87 in experiment [20]. Also, the z-score is -0.854 (inactive) in [2]; 0.536 (inactive) in experiment [3]; 0.14 (inactive) in experiment [4]; 0.647 (inactive) in experiment [6]; 0.773 (inactive) in experiment [14].

As for `COC(=O)[C@@]1(Cc2ccccc2)[C@H]2c3cc(C(=O)N4CCCC4)[nH]c3C[C@H]2CN1C(=O)c1ccccc1`, the composite z-score in experiment [1] is -1.74; in experiment [5], 3.51; in experiment [7], 0.134; in experiment [8], -0.463; in experiment [9], -0.0434; in experiment [10], -0.122. Also, the composite z-score in experiment [11] is 1.1; in experiment [12] it was 0.865; in [13], 0.91; in experiment [15], -0.486; in [16] it was 0.0863; in [17] it was -0.478. Also, the composite z-score in experiment [18] is -0.444; in experiment [19] it was -0.988; in [20], 0.916. In addition, the z-score was -0.202 (inactive) in experiment [2]; 1.02 (inactive) in [3]; 0.0237 (inactive) in experiment [4]; -0.156 (inactive) in experiment [6]; -0.0516 (inactive) in experiment [14].

For `COCCOC(=O)N1C(=O)[C@@]2(c3cc(C#CC4(O)CCCCCC4)ccc31)[C@H](C(=O)N1CCCCCCC1)[C@H]1C(=O)O[C@H](c3ccccc3)[C@H](c3ccccc3)N1[C@@H]2c1ccc(OCCO)cc1`, the composite z-score in experiment [1] amounted to 1.53; in experiment [5], 3.7; in [7] it was 1.77; in [8] it was 1.89; in experiment [9] it was 1.03; in experiment [10], 0.757. Also, the composite z-score in experiment [11] was 1.65; in experiment [12], 2.65; in [13], 1.45; in experiment [15], 1.5; in experiment [16], 1.35; in experiment [17] it was 1.46. Further, the composite z-score in [18] was 1.62; in [19], 1.72; in experiment [20] it was 1.68. Further, the z-score was 0.474 (inactive) in experiment [2]; 0.638 (inactive) in experiment [3]; 2.39 (inactive) in experiment [4]; 1.82 (inactive) in experiment [6]; 0.225 (inactive) in experiment [14].

For `CC(C)CCC[C@@H](C)[C@H]1CC[C@@]2(C)C3=C(CC[C@]12C)[C@@]1(C)CC[C@H](OC(=O)c2ccc(Br)cc2)C(C)(C)C1CC3` (stereo not given in full), the composite z-score in experiment [1] was 0.739; in [5] it was 0.172; in experiment [7], -0.0542; in experiment [8], 0.326; in experiment [9], 0.888; in [10], -0.0333. Also, the composite z-score in [11] was 0.27; in experiment [12], -0.153; in experiment [13], -0.331; in experiment [15], 0.609; in [16], 0.55; in experiment [17], 0.593. The composite z-score in experiment [18] came to 0.506; in [19], 0.391; in experiment [20], 0.26. Further, the z-score is -1.15 (inactive) in [2]; -1.28 (inactive) in experiment [3]; -0.346 (inactive) in [4]; 2.77 (inactive) in [6]; -1.13 (inactive) in experiment [14].
